Drawing on PubChem BioAssay (EPA / NIEHS), this text covers outcome and AC50 for 10 molecules.

Records with an inconclusive call do not appear. Active and inactive are the calls of the source. Rule for the calls, unless noted: active = hit-call score of the fitted dose curve at least 0.9, where 1 is the maximum; inactive = score below 0.9.

In assay [1] the target is Paired box protein Pax-6 (Homo sapiens) (UniProt P26367). In words: ATG_Pax6_CIS: Attagene CIS-FACTORIAL HepG2 Assay for human Paired Box 6 (PAX6) (AID 2282956). Conditions: HepG2 CIS-FACTORIAL PAX6 reporter transcription, RNA readout; actives raise or lower the signal. Put shortly: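 Multiplexed cis-reporter HepG2 system; 24 h treatment; reporter mRNA read by RT-PCR/CE fluorescence; bidirectional fit vs DMSO.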

Assay [2] in a line: ATG_PXRE_CIS: Attagene CIS-FACTORIAL HepG2 Assay for human Pregnane X Receptor Element (PXRE) (AID 2282957). Conditions: HepG2 Attagene CIS-FACTORIAL PXRE reporter, mRNA; actives raise or lower the signal. In outline:
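Cells: HepG2, transiently transfected reporter units under cis promoter control. Exposure: 24 h. Detection: reporter mRNA via RT-PCR/CE fluorescence; bidirectional fitting, DMSO-referenced.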

Assay [3] can be described thus: ATG_Sox_CIS: Attagene CIS-FACTORIAL HepG2 Assay for human SRY-box transcription factor (SOX) (AID 2282960). Particulars: HepG2 Attagene cis-factorial SOX reporter, mRNA; actives raise or lower the signal. In outline:
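Reporter transcripts, measured by RT-PCR and capillary electrophoresis of labelled fragments, report endogenous SOX transcription factor activity. Transiently transfected human HepG2 cells receive chemical for 24 h; changes in either direction are fitted relative to DMSO.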

Assay [4] deals with Transcription factor Sp1 (Homo sapiens) (UniProt P08047). The assay can be described thus: ATG_Sp1_CIS: Attagene CIS-FACTORIAL HepG2 Assay for human Specificity Protein 1 (Sp1) (AID 2282961). Particulars: HepG2 Sp1 cis-reporter transcription, actives raise or lower the signal. Put shortly: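 Read-out is reporter transcript level, measured by RT-PCR and fluorescent capillary electrophoresis after 24 h chemical treatment. System: transiently transfected HepG2 cells reporting endogenous transcription factor activity; gain or loss fitted against DMSO baseline.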

Assay [5] is described as follows: ATG_SREBP_CIS: Attagene CIS-FACTORIAL HepG2 Assay for human Sterol Regulatory Element Binding (SREBP) (AID 2282962). Conditions: HepG2 Attagene cis-factorial SREBP reporter, mRNA; actives raise or lower the signal. In outline:
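mRNA induction of transfected cis-promoter reporters in HepG2 cells, 24 h post-dose. Detection: RT-PCR with 6-FAM-labelled products, HpaI digest, capillary electrophoresis. DMSO served as negative control and baseline.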

In assay [6] the target is Signal transducer and activator of transcription 3 (Homo sapiens) (UniProt P40763). The assay can be described thus: ATG_STAT3_CIS: Attagene CIS-FACTORIAL HepG2 Assay for human Signal Transducer and Activator of Transcription 3 (STAT3) (AID 2282963). Particulars: HepG2, Attagene cis-factorial STAT3 reporter transcription; actives raise or lower the signal. In outline:
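HepG2 cells transiently transfected with cis-element-driven multiple reporter transcription units; after 24 h chemical exposure, reporter mRNA measured by RT-PCR, 6-FAM primer-extension labelling, HpaI digestion and capillary electrophoresis. Bidirectional fitting versus DMSO baseline.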

Assay [7] is described as follows: ATG_TA_CIS: Attagene CIS-FACTORIAL HepG2 Assay for human TA Basal Promoter (AID 2282964). Conditions: HepG2 Attagene CIS-factorial TA basal promoter reporter; actives raise or lower the signal. Put shortly: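 HepG2 cells transiently transfected with multiplexed cis-promoter reporter units, dosed 24 h. Reporter mRNA measured by RT-PCR, 6-FAM labelling, HpaI digestion and capillary electrophoresis; bidirectional fit versus DMSO baseline, serving as background control.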

The nature of assay [8]: ATG_TCF_b_cat_CIS: Attagene CIS-FACTORIAL HepG2 Assay for human T-Cell-Factor with beta-catenin (TCF/b-cat) (AID 2282965). Particulars: HepG2 TCF/beta-catenin cis-reporter transcription, actives raise or lower the signal. In outline: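 Using capillary electrophoresis as the read-out, labelled reporter cDNA fragments from transiently transfected HepG2 were sized and quantified. Exposure lasted 24 hours; activity in either direction was referenced to DMSO.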

The nature of assay [9]: ATG_TAL_CIS: Attagene CIS-FACTORIAL HepG2 Assay for human TAL Basal Promoter (AID 2282966).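 Note: background control endpoint measuring basal TAL promoter reporter mRNA not a specific factor.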 Conditions: HepG2 Attagene cis-factorial TAL promoter reporter; actives raise or lower the signal. Put shortly:
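RT-PCR plus capillary electrophoresis quantifies reporter mRNA induction in transiently transfected HepG2 cells after 24 h chemical treatment. DMSO serves as negative control and baseline for bidirectional fitting.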

Assay [10] is described as follows: ATG_TGFb_CIS: Attagene CIS-FACTORIAL HepG2 Assay for human Transforming Growth Factor (TGF) (AID 2282967). Conditions: HepG2 Attagene CIS TGFb reporter, mRNA transcription; actives raise or lower the signal. Put shortly: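 HepG2 cells transiently transfected with cis-promoter-driven multiplexed reporter units; 24 h compound exposure. Reporter mRNA measured by RT-PCR, 6-FAM labeling, HpaI digestion and capillary electrophoresis; bidirectional fit versus DMSO baseline.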

Assay [11] can be described thus: ATG_VDRE_CIS: Attagene CIS-FACTORIAL HepG2 Assay for human Vitamin D Receptor Element (VDRE) (AID 2282968). Particulars: HepG2 VDRE cis-reporter transcription, actives raise or lower the signal. Put shortly: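 HepG2 cells transiently transfected with cis-element reporter units, dosed 24 h; reporter mRNA measured by RT-PCR, 6-FAM labeling, HpaI digestion and capillary electrophoresis. Activity fitted bidirectionally against DMSO baseline.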

The target in assay [12] is Estrogen receptor (Homo sapiens) (UniProt P03372). In words: ATG_ERa_TRANS: Attagene TRANS-FACTORIAL HepG2 Assay for human Estrogen Receptor alpha (ERa) (AID 2282970; active = hit-call score of the fitted dose curve at least 0.9, where 1 is the maximum). Particulars: HepG2 Attagene TRANS ERa GAL4 reporter, mRNA. Put shortly:
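Cells: HepG2, transiently transfected. Construct: GAL4-UAS reporter units regulated by exogenous NR-Gal4 chimeras. Time: 24 h. Detection: reporter mRNA by RT-PCR, capillary electrophoresis, fluorescence. Baseline: DMSO, upward fitting.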

For assay [13], the target named is X-box-binding protein 1 (Homo sapiens) (UniProt P17861). The assay can be described thus: ATG_Xbp1_CIS: Attagene CIS-FACTORIAL HepG2 Assay for human X-box Binding Protein 1 (XBP1) (AID 2282972). Particulars: HepG2 XBP1 cis-element reporter, Attagene multiplex; actives raise or lower the signal. In outline: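 Fluorescence-labelled cDNA fragments from reporter transcripts, separated by capillary electrophoresis, give the signal. Source: HepG2 cells transfected with promoter-driven reporter units, harvested 24 h post-dose. DMSO served as reference for bidirectional curve fitting.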

A short description of assay [14]: ATG_M_19_TRANS: Attagene TRANS-FACTORIAL HepG2 Assay for M19 Transcription Factor (Internal Marker) (AID 2282974; active = hit-call score of the fitted dose curve at least 0.9, where 1 is the maximum). Conditions: HepG2 Attagene TRANS-FACTORIAL M19 internal marker reporter. In outline: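 Background-control readout: after 24 h chemical exposure of transfected HepG2 carrying GAL4-driven reporter units, RNA was reverse-transcribed, amplified, fluorescently labeled and sized by capillary electrophoresis; gain-of-signal fit against DMSO.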

The nature of assay [15]: ATG_PPRE_CIS: Attagene CIS-FACTORIAL HepG2 Assay for human Peroxisome Proliferator-activated Response Element (PPRE) (AID 2282958). Conditions: HepG2 PPRE cis-element reporter, Attagene transcription factor profiling; actives raise or lower the signal. In outline: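 Endogenous PPRE-driven transcription is measured in HepG2 cells carrying transfected multi-reporter constructs. Reporter transcripts are quantified by RT-PCR, HpaI digestion and capillary electrophoresis 24 h after dosing. DMSO baseline, bidirectional fit.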

Assay [16] can be described thus: ATG_RORE_CIS: Attagene CIS-FACTORIAL HepG2 Assay for human RAR-related Orphan Receptor Element (RORE) (AID 2282959). Conditions: HepG2 Attagene cis-factorial RORE reporter, mRNA; actives raise or lower the signal. In outline: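 RORE reporter transcripts reflecting endogenous factor activity were read after 24 h compound exposure of transfected HepG2 cells, using reverse transcription, PCR, fluorescent labelling and capillary electrophoresis sizing. Gain or loss fitted against DMSO.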

A short description of assay [17]: ATG_GAL4_TRANS: Attagene TRANS-FACTORIAL HepG2 Assay for GAL4 (Internal Marker) (AID 2282976; active = hit-call score of the fitted dose curve at least 0.9, where 1 is the maximum). Conditions: HepG2 Attagene TRANS GAL4 internal marker reporter. Put shortly:
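In transfected human HepG2 liver cells dosed 24 h, GAL4 reporter mRNA serves as a baseline marker. Detection by RT-PCR with fluorescent capillary electrophoresis, activity fitted upward relative to DMSO.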

Assay [18] addresses Steroid hormone receptor ERR1 (Homo sapiens) (UniProt P11474). The assay can be described thus: ATG_ERRa_TRANS: Attagene TRANS-FACTORIAL HepG2 Assay for human Estrogen-Related Receptor alpha (ERRa) (AID 2282971; active = hit-call score of the fitted dose curve at least 0.9, where 1 is the maximum). Particulars: HepG2 Attagene TRANS reporter, ERRa transactivation. Put shortly: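 Reporter transcripts from ERRa-Gal4 chimera activity measured in transiently transfected human HepG2 cells 24 hours after dosing, using RT-PCR with 6-FAM primer extension, HpaI digestion and capillary electrophoresis; DMSO is baseline.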

Sequence of Signal transducer and activator of transcription 3 (Homo sapiens) (P40763 whole entry, looked up): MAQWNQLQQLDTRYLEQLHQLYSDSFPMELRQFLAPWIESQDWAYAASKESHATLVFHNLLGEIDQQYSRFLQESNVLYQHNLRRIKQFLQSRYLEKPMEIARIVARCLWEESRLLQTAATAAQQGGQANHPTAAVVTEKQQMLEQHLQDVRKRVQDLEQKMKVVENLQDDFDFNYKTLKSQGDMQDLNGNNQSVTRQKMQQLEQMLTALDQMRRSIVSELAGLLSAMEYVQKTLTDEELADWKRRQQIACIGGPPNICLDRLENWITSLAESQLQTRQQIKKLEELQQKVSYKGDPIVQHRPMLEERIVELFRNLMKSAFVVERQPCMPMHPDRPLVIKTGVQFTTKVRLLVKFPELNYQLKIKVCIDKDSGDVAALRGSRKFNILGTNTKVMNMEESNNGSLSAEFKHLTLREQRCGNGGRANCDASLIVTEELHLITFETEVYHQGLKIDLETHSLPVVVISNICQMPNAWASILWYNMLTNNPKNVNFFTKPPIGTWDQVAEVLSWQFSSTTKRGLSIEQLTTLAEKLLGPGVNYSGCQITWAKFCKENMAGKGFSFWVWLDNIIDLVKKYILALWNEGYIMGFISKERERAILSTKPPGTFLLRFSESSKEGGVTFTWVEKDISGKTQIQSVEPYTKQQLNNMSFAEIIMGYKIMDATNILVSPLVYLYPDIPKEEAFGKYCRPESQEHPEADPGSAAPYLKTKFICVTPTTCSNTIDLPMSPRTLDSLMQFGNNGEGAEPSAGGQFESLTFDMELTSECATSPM
Sequence of Estrogen receptor (Homo sapiens) (P03372 whole entry, looked up, the tested form may be a part): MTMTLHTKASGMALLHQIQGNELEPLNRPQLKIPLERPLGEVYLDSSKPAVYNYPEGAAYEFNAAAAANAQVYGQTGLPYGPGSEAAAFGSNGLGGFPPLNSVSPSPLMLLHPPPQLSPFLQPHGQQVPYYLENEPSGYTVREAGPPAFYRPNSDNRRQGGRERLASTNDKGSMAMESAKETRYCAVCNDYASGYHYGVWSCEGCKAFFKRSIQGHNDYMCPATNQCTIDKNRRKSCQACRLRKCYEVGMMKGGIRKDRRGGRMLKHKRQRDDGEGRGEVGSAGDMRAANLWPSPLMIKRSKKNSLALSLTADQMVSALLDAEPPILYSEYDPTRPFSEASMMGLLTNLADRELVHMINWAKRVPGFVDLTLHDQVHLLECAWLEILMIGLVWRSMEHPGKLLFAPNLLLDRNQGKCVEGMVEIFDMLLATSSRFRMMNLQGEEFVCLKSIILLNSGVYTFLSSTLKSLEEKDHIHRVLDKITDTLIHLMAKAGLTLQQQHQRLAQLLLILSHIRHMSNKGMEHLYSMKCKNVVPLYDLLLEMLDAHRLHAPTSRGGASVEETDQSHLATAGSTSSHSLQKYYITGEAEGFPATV
Sequence of Paired box protein Pax-6 (Homo sapiens) (P26367 whole entry, looked up): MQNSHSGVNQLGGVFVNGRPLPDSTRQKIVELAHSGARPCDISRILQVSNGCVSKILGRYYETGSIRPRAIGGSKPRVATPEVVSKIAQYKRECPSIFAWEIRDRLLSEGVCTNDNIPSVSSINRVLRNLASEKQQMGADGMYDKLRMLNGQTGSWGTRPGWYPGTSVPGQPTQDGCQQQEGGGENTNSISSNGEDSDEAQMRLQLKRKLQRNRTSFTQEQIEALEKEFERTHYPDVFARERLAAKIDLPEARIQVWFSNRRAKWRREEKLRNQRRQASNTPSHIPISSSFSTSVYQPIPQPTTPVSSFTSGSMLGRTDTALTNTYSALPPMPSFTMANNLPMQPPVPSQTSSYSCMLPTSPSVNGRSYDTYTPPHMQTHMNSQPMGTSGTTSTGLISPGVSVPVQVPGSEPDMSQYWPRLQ
Sequence of Transcription factor Sp1 (Homo sapiens) (P08047 whole entry, looked up): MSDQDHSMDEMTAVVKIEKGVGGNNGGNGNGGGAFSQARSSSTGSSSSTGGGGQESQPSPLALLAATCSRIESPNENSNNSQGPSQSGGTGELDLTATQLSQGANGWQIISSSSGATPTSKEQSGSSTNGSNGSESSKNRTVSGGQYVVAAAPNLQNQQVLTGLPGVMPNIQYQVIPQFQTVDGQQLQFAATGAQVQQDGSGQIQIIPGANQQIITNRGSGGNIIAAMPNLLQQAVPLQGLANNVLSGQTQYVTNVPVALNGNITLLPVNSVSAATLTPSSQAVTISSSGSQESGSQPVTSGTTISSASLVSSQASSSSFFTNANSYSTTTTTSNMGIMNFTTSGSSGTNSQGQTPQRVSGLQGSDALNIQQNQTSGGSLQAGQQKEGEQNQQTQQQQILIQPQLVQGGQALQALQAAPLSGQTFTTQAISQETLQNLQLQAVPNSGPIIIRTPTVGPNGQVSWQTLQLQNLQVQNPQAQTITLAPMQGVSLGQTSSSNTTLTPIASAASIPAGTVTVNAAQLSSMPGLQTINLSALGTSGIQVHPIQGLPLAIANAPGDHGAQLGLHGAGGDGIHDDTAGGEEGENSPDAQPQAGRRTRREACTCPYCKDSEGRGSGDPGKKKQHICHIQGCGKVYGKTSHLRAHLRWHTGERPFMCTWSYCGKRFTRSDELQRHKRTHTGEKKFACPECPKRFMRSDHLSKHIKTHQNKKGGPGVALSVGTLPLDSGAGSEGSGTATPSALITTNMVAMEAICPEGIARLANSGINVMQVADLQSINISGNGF
Sequence of X-box-binding protein 1 (Homo sapiens) (P17861 whole entry, looked up, the tested form may be a part): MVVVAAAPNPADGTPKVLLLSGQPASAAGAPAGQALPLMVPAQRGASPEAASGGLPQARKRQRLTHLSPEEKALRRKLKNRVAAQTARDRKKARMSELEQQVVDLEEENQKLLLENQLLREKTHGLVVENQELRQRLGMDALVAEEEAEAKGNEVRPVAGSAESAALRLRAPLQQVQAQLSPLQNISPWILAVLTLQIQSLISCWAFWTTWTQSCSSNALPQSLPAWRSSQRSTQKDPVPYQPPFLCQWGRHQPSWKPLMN
Sequence of Steroid hormone receptor ERR1 (Homo sapiens) (P11474 whole entry, looked up, the tested form may be a part): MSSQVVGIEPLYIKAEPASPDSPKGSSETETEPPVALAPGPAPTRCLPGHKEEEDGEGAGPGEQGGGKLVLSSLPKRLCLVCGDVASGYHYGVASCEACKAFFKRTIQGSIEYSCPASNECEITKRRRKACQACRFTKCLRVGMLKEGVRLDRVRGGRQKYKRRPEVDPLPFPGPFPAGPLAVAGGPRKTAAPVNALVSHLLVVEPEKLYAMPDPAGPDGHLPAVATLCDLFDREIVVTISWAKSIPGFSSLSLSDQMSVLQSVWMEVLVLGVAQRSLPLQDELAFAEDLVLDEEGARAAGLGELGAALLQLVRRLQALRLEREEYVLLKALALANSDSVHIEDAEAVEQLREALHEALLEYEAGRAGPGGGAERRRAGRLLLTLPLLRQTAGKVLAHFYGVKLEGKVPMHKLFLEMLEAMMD

Take `C=CCNCC=C`: the outcome in assay [1], in [3], in assay [4], in assay [5], in [6] and in [7] was inactive. The molecule was called inactive in [8], in assay [9], in assay [10], in assay [11], in assay [12] and in assay [13]. Moreover, in assay [14], the molecule was classed as inactive. The AC50 in [2] is 52.1 µM (active).
For `CCCCCCCC(=O)OCC`, the outcome in assay [2], in assay [15], in assay [16], in assay [3], in assay [4] and in [5] was inactive. In addition, the call in assay [6], in assay [7], in assay [8], in [9], in assay [12] and in assay [13] was inactive. In addition, the call in assay [14] and in [17] was inactive.
As to `CC12CCC(CC1)C(C)(C)O2`, the outcome in assay [2], in assay [15], in assay [3], in [4], in [5] and in [6] was inactive. The result in assay [7], in assay [8], in [9], in [10], in assay [11] and in assay [13] was inactive. The outcome in assay [17] was inactive.
Consider `O=C(Nc1ccccc1)c1cc(Cl)ccc1O`, for which the result in [1], in assay [3], in assay [7], in assay [8], in assay [9] and in assay [12] was inactive. Also, in assay [14], the molecule was classed as inactive. For the same molecule, the AC50 was 25.6 µM (active) in [2]; 15.5 µM (active) in assay [16]; 3.65 µM (active) in [4]; 5.55 µM (active) in assay [5]; 52.5 µM (active) in assay [10]; 6.51 µM (active) in assay [11]. In [13], the AC50 is 4.18 µM (active).
As for `Cc1c[nH]c(=O)[nH]c1=O`, the molecule was classed as inactive in [1], in [2], in assay [16], in assay [3], in assay [4] and in [5]. The outcome in assay [7], in [8], in assay [9], in assay [10] and in [13] was inactive.
As to `CCCCCC[C@@H](O)C/C=C\CCCCCCCC(=O)OCC(O)CO` (stereo not given in full), the call in assay [2], in assay [16], in assay [3], in assay [6], in assay [8] and in [11] was inactive. Besides, the outcome in assay [12], in assay [14] and in assay [17] was inactive. In addition, the AC50 in assay [15] is 11 µM (active); in assay [4], 190 µM (active); in assay [5], 122 µM (active); in [7], 150 µM (active); in assay [9], 164 µM (active); in assay [13] it was 175 µM (active).
For `Cc1ccc(C)c(OCCCC(C)(C)C(=O)O)c1`, the molecule was classed as inactive in [1], in [16], in [3], in assay [4], in assay [5] and in assay [6]. The call in [7], in [8], in assay [9], in assay [10], in [13] and in assay [17] was inactive. Moreover, the concentration at half-maximal activity (AC50) in [2] was 22.5 µM (active); in [12] it was 20.2 µM (active).
With `O=S(=O)(O)c1ccc(Nc2nc(Nc3ccc(C=Cc4ccc(Nc5nc(Nc6ccc(S(=O)(=O)O)cc6)nc(N(CCO)CCO)n5)cc4S(=O)(=O)O)c(S(=O)(=O)O)c3)nc(N(CCO)CCO)n2)cc1`, the result in assay [1], in assay [16], in assay [3], in [4], in [5] and in [6] was inactive. In addition, the molecule was called inactive in [7], in assay [8], in assay [9], in assay [10], in assay [11] and in assay [18]. The molecule was classed as inactive in assay [13] and in assay [17]. For the same molecule, the AC50 in assay [2] was 21.2 µM (active).
`CCC(C)N` (stereo not given): the AC50 in [2] was 47.5 µM (active). Besides, the call in assay [15], in assay [16], in assay [3], in [4], in assay [5] and in assay [6] was inactive. Moreover, the molecule was called inactive in assay [8], in assay [9], in assay [10] and in [11].
In the case of `CCOB(OCC)OCC`, the result in assay [1], in assay [2], in assay [16], in assay [3], in assay [4] and in assay [5] was inactive. Further, the result in assay [6], in assay [7], in assay [8], in [9], in [10] and in [11] was inactive. Further, the call in assay [13] and in assay [14] was inactive.
